Inconclusive results are not listed. For part of these data: Measured potencies and affinities stand elsewhere. Activity calls are given as the source filed them. Unless noted, the rule behind the calls is not given here.
Key:
[1] = stimulators of insulin release from INS-1E, primary screen, cell-based, 5 mM glucose, NPC library (AID 1117329;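 active = compound raises insulin release from rat beta cells at 5 mM glucose, no numeric limit stated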); details: rat INS-1E insulin secretion, at 10 µM, stronger effect = higher value
[2] = growth inhibition of GSK3B-pretreated HCT116 cells – cell-based, CellTiter-Glo, 0.2 to 20 µM (AID 1117336;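 active = compounds lowering colon cancer cell viability after pretreatment blocking the GSK3B kinase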); details: HCT116 viability after GSK3B inhibitor, at 20 µM, stronger effect = higher value
[3] = inhibition of endothelial tube formation, primary screen, imaging, VEGF stimulated, CD31 staining, tube area, NPC library (AID 1117340;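 active = compound that reduces growth-factor-driven endothelial tube area in a mixed cell culture, no cutoff stated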); details: VEGF-stimulated ADSC/ECFC co-culture, at 10 µM, stronger effect = higher value
[4] = glucagon-like peptide 1 release enhancers, primary assay, NCI-H716 cell line, NPC library (AID 1117341;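 active = compound raises GLP1 secretion from the human gut endocrine cells, with no numeric limit stated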); details: NCI-H716 cells, at 10 µM, stronger effect = higher value
[5] = HCT116 colon cancer cell growth inhibition, primary screen, CellTiter-Glo luminescence, NPC library (AID 1117342;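 active = compounds that lower survival of HCT116 colon cancer cells in the luminescence readout, no numeric limit stated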); details: at 20 µM (top of the series)
[6] = CellTiter-Glo luminescent readout of SW480 viability loss, NPC library primary (AID 1117343;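 active = compounds that lower viability of the colon cancer cells in the luminescence readout, with no numeric limit stated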); details: CellTiter-Glo luminescence; at 20 µM (top of the series)
[7] = decreased DLD-1 cellular survival, CellTiter-Glo luminescent readout, NPC compound collection, primary HTS (AID 1117346;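 active = compounds that lower survival of DLD-1 colon cancer cells in the luminescence readout, no cutoff given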); details: DLD-1 viability, CellTiter-Glo luminescence; at 20 µM (top of the series)
[8] = target: Calcium-dependent protein kinase 1 (Plasmodium falciparum (isolate 3D7)) (UniProt P62344); experiment: PfCDPK1 kinase inhibitors, biochemical, TCAMS library (AID 1159585; cut-off not given, nearly all actives have IC50 up to about 0.98 µM;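 note: inhibitors leave more ATP so luminescence rises with inhibition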); details: recombinant PfCDPK1, Kinase-Glo ATP depletion luminescence
Chain of Calcium-dependent protein kinase 1 (Plasmodium falciparum (isolate 3D7)) (P62344 whole entry, looked up): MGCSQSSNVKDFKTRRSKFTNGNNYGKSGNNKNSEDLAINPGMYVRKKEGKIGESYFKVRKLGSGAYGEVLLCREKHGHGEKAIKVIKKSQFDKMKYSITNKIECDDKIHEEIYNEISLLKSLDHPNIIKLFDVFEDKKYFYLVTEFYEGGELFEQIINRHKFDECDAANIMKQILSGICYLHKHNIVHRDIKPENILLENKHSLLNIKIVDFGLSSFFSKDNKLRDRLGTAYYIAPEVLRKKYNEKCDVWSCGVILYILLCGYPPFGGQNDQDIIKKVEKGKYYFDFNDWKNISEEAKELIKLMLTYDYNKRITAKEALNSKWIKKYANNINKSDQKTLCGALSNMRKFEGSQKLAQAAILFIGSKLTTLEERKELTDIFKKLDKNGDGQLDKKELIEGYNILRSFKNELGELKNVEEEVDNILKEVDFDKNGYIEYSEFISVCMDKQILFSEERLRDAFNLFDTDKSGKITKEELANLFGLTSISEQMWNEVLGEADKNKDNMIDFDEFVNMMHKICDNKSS

[9] = target: Plasmodium falciparum protein kinase 6 (PK6, PF3D7_1337100) (UniProt Q8IDW1); experiment: PfPK6 kinase inhibitors, biochemical, TCAMS library (AID 1159586); details: recombinant PfPK6, Kinase-Glo ATP depletion luminescence
Chain of Plasmodium falciparum protein kinase 6 (PK6, PF3D7_1337100) (Q8IDW1 1-305): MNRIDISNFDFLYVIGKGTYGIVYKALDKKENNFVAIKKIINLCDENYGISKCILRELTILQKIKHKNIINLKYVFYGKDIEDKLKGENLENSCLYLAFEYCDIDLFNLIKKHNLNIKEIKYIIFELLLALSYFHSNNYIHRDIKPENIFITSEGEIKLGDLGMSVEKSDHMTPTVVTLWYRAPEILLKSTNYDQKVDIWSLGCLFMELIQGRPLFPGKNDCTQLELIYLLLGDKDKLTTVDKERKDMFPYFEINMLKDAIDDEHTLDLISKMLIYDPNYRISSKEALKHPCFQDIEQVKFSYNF

[10] = target: Protein kinase 7 (PK7), Plasmodium falciparum 3D7 (PF3D7_0213400) (UniProt Q7YTF7); experiment: inhibition of Plasmodium PK7 catalytic activity – biochemical, TCAMS antimalarial set, Kinase-Glo luminescence (AID 1159587); details: recombinant PfPK7, Kinase-Glo ATP depletion luminescence
Chain of Protein kinase 7 (PK7), Plasmodium falciparum 3D7 (PF3D7_0213400) (Q7YTF7 1-343): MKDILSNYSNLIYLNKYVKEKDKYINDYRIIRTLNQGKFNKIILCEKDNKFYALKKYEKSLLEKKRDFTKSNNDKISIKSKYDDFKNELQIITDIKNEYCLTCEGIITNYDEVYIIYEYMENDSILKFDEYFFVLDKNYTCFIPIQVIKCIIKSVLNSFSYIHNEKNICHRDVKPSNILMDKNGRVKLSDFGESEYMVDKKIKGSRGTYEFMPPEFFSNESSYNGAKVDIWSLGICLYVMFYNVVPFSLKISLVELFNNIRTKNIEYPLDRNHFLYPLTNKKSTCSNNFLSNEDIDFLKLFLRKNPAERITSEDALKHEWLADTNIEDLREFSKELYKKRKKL

[11] = target: Calcium-dependent protein kinase 4 (Plasmodium falciparum (isolate 3D7)) (UniProt Q8IBS5); experiment: PfCDPK4 kinase inhibitors, biochemical, TCAMS library (AID 1159588; cut-off not given, nearly all actives have IC50 up to about 0.91 µM); details: recombinant PfCDPK4, Kinase-Glo ATP depletion luminescence
Chain of Calcium-dependent protein kinase 4 (Plasmodium falciparum (isolate 3D7)) (Q8IBS5 whole entry, looked up): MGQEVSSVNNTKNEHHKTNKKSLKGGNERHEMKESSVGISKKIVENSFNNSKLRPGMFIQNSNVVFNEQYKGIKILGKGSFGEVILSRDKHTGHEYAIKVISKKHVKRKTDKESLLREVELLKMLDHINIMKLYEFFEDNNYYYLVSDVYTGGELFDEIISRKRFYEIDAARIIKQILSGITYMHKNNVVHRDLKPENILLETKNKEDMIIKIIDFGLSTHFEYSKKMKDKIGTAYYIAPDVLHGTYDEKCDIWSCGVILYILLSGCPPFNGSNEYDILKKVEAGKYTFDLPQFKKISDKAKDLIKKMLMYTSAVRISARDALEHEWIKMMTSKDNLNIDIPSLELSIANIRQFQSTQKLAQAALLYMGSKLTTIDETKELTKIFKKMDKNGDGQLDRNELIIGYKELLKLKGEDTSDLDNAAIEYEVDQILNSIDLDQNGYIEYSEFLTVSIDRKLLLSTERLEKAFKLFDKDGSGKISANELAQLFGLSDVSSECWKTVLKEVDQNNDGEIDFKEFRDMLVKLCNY

[12] = target: 6-phosphogluconate dehydrogenase, decarboxylating (Homo sapiens) (UniProt P52209); experiment: 6PGD enzyme inhibitors, primary screen, biochemical, human, recombinant enzyme, NADPH absorbance (AID 1159550;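 active = at least 20% inhibition of 6-phosphogluconate dehydrogenase activity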); details: recombinant 6PGD, NADPH absorbance 341 nm; at 10 µM; stronger effect = higher value
Chain of 6-phosphogluconate dehydrogenase, decarboxylating (Homo sapiens) (P52209 whole entry, looked up): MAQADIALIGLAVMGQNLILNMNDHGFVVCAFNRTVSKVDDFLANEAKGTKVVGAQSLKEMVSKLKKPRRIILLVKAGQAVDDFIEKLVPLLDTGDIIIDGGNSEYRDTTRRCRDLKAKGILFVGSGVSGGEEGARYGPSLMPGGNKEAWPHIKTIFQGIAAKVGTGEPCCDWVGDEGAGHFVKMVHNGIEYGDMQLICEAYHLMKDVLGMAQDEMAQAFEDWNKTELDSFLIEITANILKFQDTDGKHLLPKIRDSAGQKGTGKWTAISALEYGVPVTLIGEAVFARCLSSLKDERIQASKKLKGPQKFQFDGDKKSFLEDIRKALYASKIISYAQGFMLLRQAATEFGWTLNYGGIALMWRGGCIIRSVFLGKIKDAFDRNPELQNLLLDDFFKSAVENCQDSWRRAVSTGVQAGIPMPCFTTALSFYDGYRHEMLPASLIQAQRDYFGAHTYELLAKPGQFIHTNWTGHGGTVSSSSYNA

[13] = growth inhibition of DIPG glioma cells, dose response, cell-based, SU-DIPG-XVII, MIPE5.0, CellTiter-Glo, qHTS (AID 1347060; cut-off not given, nearly all actives have AC50 up to about 26 µM); details: SU-DIPG-XVII viability, CellTiter-Glo ATP luminescence
[14] = growth inhibition of DIPG glioma cells, dose response, cell-based, SU-DIPG-XIII, MIPE4.0, CellTiter-Glo, qHTS (AID 1347061; cut-off not given, nearly all actives have AC50 up to about 37 µM;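 note: cells exposed to compound for 48 hours before readout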); details: SU-DIPG-XIII viability, CellTiter-Glo ATP luminescence
[15] = growth inhibition of DIPG glioma cells, dose response, cell-based, JHH-DIPG-1, MIPE4.0, CellTiter-Glo, qHTS (AID 1347062; cut-off not given, nearly all actives have AC50 up to about 27 µM;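 for AC50: cells exposed to compound for two days before readout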); details: JHH-DIPG-1 viability, CellTiter-Glo ATP luminescence
[16] = growth inhibition of DIPG glioma cells, dose response, cell-based, SU-DIPG-IV, MIPE4.0, CellTiter-Glo, qHTS (AID 1347063; cut-off not given, nearly all actives have AC50 up to about 30 µM;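 note: compound exposure lasted 48 hours before the viability readout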); details: SU-DIPG-IV viability, CellTiter-Glo ATP luminescence
[17] = growth inhibition of DIPG glioma cells, dose response, cell-based, SU-DIPG-XIII, MIPE5.0, CellTiter-Glo, qHTS (AID 1347064; cut-off not given, nearly all actives have AC50 up to about 23 µM;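 for AC50: cells exposed to compound for 48 hours before the viability read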); details: SU-DIPG-XIII viability, CellTiter-Glo ATP luminescence
[18] = modulation of C. elegans fzo-1 (AID 1259413);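 note: fzo-1 mutant C. elegans worms in liquid wells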; details: C. elegans fzo-1 modulator screen, mean read-out; stronger effect = higher value
[19] = system: Aerobactin synthetase IucA (Klebsiella pneumoniae); experiment: IucA aerobactin synthetase inhibitors, biochemical, Tocris library, absorbance (AID 1345561); details: purified IucA enzyme assay, absorbance (OD) read-out; stronger effect = lower value;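 tested at 8 µM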;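 note: 100% = enzyme without compound and 0% = no enzyme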
[20] = differential killing of epithelial or mesenchymal cells, primary screen, imaging, PC-3E GFP, TEM4-18 mCherry, co-culture (AID 1345086;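 active = compounds killing one labelled cell type while sparing the other, by normalised counts and ratio limits, not self-fluorescent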;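 for all read-outs here: cells exposed to compound for 72 h before imaging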;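 for red/green cell ratio (normalised): normalised mesenchymal count divided by normalised epithelial count so high means epithelial killing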); details: imaging cell counts, at 1 µM; for red/green cell ratio (normalised): actives lie on both sides, counts scaled to control wells, 1 = unselective
[21] = measured here: epithelial PC-3E GFP cell survival
[22] = measured here: mesenchymal TEM4-18 mCherry cell survival

Cc1nc(N)nc(N)c1-c1ccc(Cl)c(Cl)c1
inactive: insulin secretion stimulation [1] 1.95% | tube area decrease [3] -11.8% | GLP1 secretion stimulation [4] 2.8% | outcome [8] | outcome [9] | outcome [10] | outcome [11]
active: viability decrease [2] 101% | inhibition of viability [5] 95.5% | viability decrease (inhibition) [6] 131% | viability decrease (inhibition) [7] 68.5%

C[N+]1(C)[C@@H]2CC(OC(=O)[C@H](CO)c3ccccc3)C[C@H]1[C@@H]1O[C@@H]12 (stereo partly drawn)
inactive: insulin secretion stimulation [1] 0.2% | viability decrease [2] -19.7% | tube area decrease [3] 5.6% | GLP1 secretion stimulation [4] -2.3% | inhibition of viability [5] 2% | viability decrease (inhibition) [6] -6.3% | viability decrease (inhibition) [7] -6.1% | inhibition [12] 0.481% | outcome [13] | outcome [14] | outcome [15] | outcome [16] | outcome [17]

COc1cc(/C=C/C(=O)CC(=O)/C=C/c2ccc(O)c(OC)c2)ccc1O
active: AC50 [16] 30.3 µM | AC50 [17] 16.6 µM
inactive: insulin secretion stimulation [1] 1.35% | viability decrease [2] 26.1% | tube area decrease [3] -1.2% | GLP1 secretion stimulation [4] -0.1% | inhibition of viability [5] 11.9% | viability decrease (inhibition) [6] -4.1% | viability decrease (inhibition) [7] -7.3% | inhibition [12] 8.75%

CC(Cc1ccccc1)(NC(=O)CN)c1ccccc1 (stereo not drawn)
inactive: insulin secretion stimulation [1] 2.2% | viability decrease [2] -5.9% | tube area decrease [3] -10.6% | GLP1 secretion stimulation [4] 0.5% | inhibition of viability [5] 13.7% | viability decrease (inhibition) [6] 17.1% | viability decrease (inhibition) [7] 19.6% | mean signal [18] 268 | remaining activity [19] 116%

Nc1nnc(-c2cccc(Cl)c2Cl)c(N)n1
inactive: insulin secretion stimulation [1] -0.4% | viability decrease [2] -5.8% | tube area decrease [3] 9.4% | GLP1 secretion stimulation [4] -4.7% | inhibition of viability [5] 9.7% | viability decrease (inhibition) [6] 29.2% | viability decrease (inhibition) [7] -4.7% | mean signal [18] 281 | red/green cell ratio (normalised) [20] 0.86 | outcome [13] | outcome [14] | outcome [17]
0.91: normalised cell number [20, 22]
1.05: normalised cell number [20, 21]

CCN1CCC[C@H]1CNC(=O)c1c(O)c(Cl)cc(Cl)c1OC
inactive: insulin secretion stimulation [1] -0.9% | viability decrease [2] -21% | tube area decrease [3] -4.8% | GLP1 secretion stimulation [4] 2.2% | inhibition of viability [5] 9.13% | viability decrease (inhibition) [6] -26.4% | viability decrease (inhibition) [7] -11.6% | mean signal [18] 227 | remaining activity [19] 118%

NS(=O)(=O)Cc1noc2ccccc12
inactive: insulin secretion stimulation [1] -1.7% | viability decrease [2] -1.75% | tube area decrease [3] 3.7% | GLP1 secretion stimulation [4] 2.1% | inhibition of viability [5] 4.9% | viability decrease (inhibition) [6] 44.2% | viability decrease (inhibition) [7] 24.9% | mean signal [18] 260 | remaining activity [19] 96.2%

COc1ccc(CC2c3cc(OC)c(OC)cc3CC[N+]2(C)CCC(=O)OCCCCCOC(=O)CC[N+]2(C)CCc3cc(OC)c(OC)cc3C2Cc2ccc(OC)c(OC)c2)cc1OC (stereo not drawn)
inactive: insulin secretion stimulation [1] 13.1% | GLP1 secretion stimulation [4] -3% | inhibition of viability [5] 6.9% | mean signal [18] 250 | red/green cell ratio (normalised) [20] 0.8 | outcome [13] | outcome [14] | outcome [15] | outcome [16]
0.94: normalised cell number [20, 22]
1.18: normalised cell number [20, 21]
active: viability decrease [2] 65.7% | tube area decrease [3] 44.4% | viability decrease (inhibition) [6] 81.7% | viability decrease (inhibition) [7] 51.9%

Nc1nc2c(ncn2COC(CO)CO)c(=O)[nH]1
active: AC50 [15] 16.6 µM | AC50 [16] 20.9 µM
1.07: normalised cell number [20, 22]
1.04: normalised cell number [20, 21]
inactive: insulin secretion stimulation [1] 0% | viability decrease [2] -10.4% | tube area decrease [3] -6.4% | GLP1 secretion stimulation [4] -2% | inhibition of viability [5] 4.7% | viability decrease (inhibition) [6] -10.2% | viability decrease (inhibition) [7] -8.6% | mean signal [18] 268 | red/green cell ratio (normalised) [20] 1.03 | outcome [13]

O=C(c1ccc(F)cc1)C1CCN(CCn2c(=S)[nH]c3ccccc3c2=O)CC1
active: viability decrease [2] 63.4% | inhibition of viability [5] 69.7% | viability decrease (inhibition) [6] 69.7% | viability decrease (inhibition) [7] 59.8%
inactive: insulin secretion stimulation [1] -1.4% | tube area decrease [3] -7.4% | GLP1 secretion stimulation [4] 3.7% | mean signal [18] 246 | remaining activity [19] 106%

N#Cc1ccc(C(c2ccc(C#N)cc2)n2cncn2)cc1
1.21: normalised cell number [20, 21]
1.28: normalised cell number [20, 22]
inactive: insulin secretion stimulation [1] 0.6% | viability decrease [2] -9.1% | tube area decrease [3] -17.6% | GLP1 secretion stimulation [4] -2.1% | inhibition of viability [5] 9.8% | viability decrease (inhibition) [6] -2.1% | viability decrease (inhibition) [7] -3.3% | mean signal [18] 236 | red/green cell ratio (normalised) [20] 1.05 | outcome [13] | outcome [15] | outcome [17]

CC(=O)Oc1ccccc1C(=O)Nc1ncc([N+](=O)[O-])s1
1.31: normalised cell number [20, 21]
0.98: normalised cell number [20, 22]
inactive: insulin secretion stimulation [1] -1.8% | GLP1 secretion stimulation [4] 2.9% | mean signal [18] 256 | red/green cell ratio (normalised) [20] 0.75
active: viability decrease [2] 106% | tube area decrease [3] 110% | inhibition of viability [5] 107% | viability decrease (inhibition) [6] 120% | viability decrease (inhibition) [7] 95.2% | AC50 [14] 27 µM | AC50 [15] 38.2 µM | AC50 [16] 34 µM

CC(C)(C#N)c1cc(Cn2cncn2)cc(C(C)(C)C#N)c1
inactive: insulin secretion stimulation [1] 2.3% | viability decrease [2] -0.4% | tube area decrease [3] -11.4% | GLP1 secretion stimulation [4] 2.1% | inhibition of viability [5] -5.9% | viability decrease (inhibition) [6] 45.5% | viability decrease (inhibition) [7] 0.55% | mean signal [18] 266 | red/green cell ratio (normalised) [20] 1.37 | outcome [13] | outcome [14] | outcome [15]
1.02: normalised cell number [20, 22]
0.74: normalised cell number [20, 21]

O=C1CCc2ccc(OCCCCN3CCN(c4cccc(Cl)c4Cl)CC3)cc2N1
active: viability decrease [2] 95% | inhibition of viability [5] 99.4% | viability decrease (inhibition) [6] 112% | viability decrease (inhibition) [7] 89.5%
0.94: normalised cell number [20, 22]
1.31: normalised cell number [20, 21]
inactive: insulin secretion stimulation [1] 3.7% | tube area decrease [3] 3.8% | GLP1 secretion stimulation [4] 10.2% | mean signal [18] 231 | red/green cell ratio (normalised) [20] 0.72 | outcome [14] | outcome [15]
